The text below walks through data of PubChem BioAssay (NCI).

This is part of a sample that, as a whole, favours compounds with a hit. Of some 79,000 tested, about 15% had one in any assay. Unmarked numbers belong to inactive results. The source made the active and inactive calls. Rule as the data show it: active = growth inhibition above about 70%; inactive = the rest.

A short description of this assay: NCI Yeast Anticancer Drug Screen. Data for the sgs1 mgt1 strain (AID 161).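 Also: 0% = growth of cultures given vehicle only.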 The settings on record: S. cerevisiae sgs1 mgt1 strain, hits give high values. The procedure:
Growth inhibition of yeast strains with defined genetic alterations is measured as a screen for potential anti-cancer activity. Selected strains with alterations in DNA damage repair or cell cycle control were exposed to compounds and growth inhibition was measured relative to vehicle treated controls. The strain used in this assay is sgs1 mgt1

Setting [1] is: at 5.0 µM (retest, dose inferred, filed as 0.5).
Setting [2] is: at 50.0 µM (retest, dose inferred, filed as 5.0).

Take `CCOC(=O)Nc1ccc2c(c1)Cc1ccccc1-2`: the growth inhibition is, setting by setting: under setting [1], 4%; under setting [2], 8%; (at 50.0 µM) 5.6%.
In the same order, the values of `CCOC(=O)c1csc(Br)n1` are -18%, -6% and 97.8% (active).
The matching figures for `OCCNCCOc1ccc(/C(=C(/Cl)c2ccccc2)c2ccccc2)cc1`: 36%, 98% (active) and 93.8% (active).
In the same order, the values of `CCc1[nH]nc(C(N)=O)c1N=NN(C)C` are -57%, 14% and 12.8%.
On to `CCOc1ccc(C(=O)CCC(=O)O)c(C)c1`, for which the growth inhibition under setting [1] was 9% and the growth inhibition under setting [2] was 4%.
Turning to `OC(CN1CCCCC1)c1cc(Cl)c(Cl)c(Cl)c1` (stereo not given), the growth inhibition is 12% under setting [1], 49% under setting [2] and 57.1% (at 50.0 µM).
In the same order, the values of `O=C(CCc1ccccc1)ON1C(=S)C(c2ccccc2)(c2ccccc2)N=C1Sc1ccccc1` are -22%, 37% and 56.6%.
In the same order, the values of `COc1ccc2c(c1)[nH]c1c(/C=C/c3ccccc3)nccc12` are -28%, 80% (active) and 92.5% (active).
Take `Cc1cccc(/C=N\NC(=S)N2CCCCC2)n1`: the growth inhibition under setting [1] was 97% (active), the growth inhibition under setting [2] is 99% (active) and the growth inhibition (at 50.0 µM) was 91.5% (active).
Consider `CC1=CCC(C(C)(C)c2ccc(O)cc2)CC1` (stereo not given), for which the growth inhibition runs as follows: under setting [1], 7%; under setting [2], 97% (active).
For `Clc1c(Cl)c(Cl)c2c(nnn2C2CCCO2)c1Cl` (stereo not given), the growth inhibition is, setting by setting: under setting [1], -1%; under setting [2], 80% (active); (at 50.0 µM) 78% (active).
In the same order, the values of `CC[C@@]1(OC(=O)CCC(=O)O)C(=O)OCc2c1cc1n(c2=O)Cc2cc3ccccc3nc2-1` are 30%, 91% (active) and 76.3% (active).
For `N#CC(=S)Nc1cccc(Cl)c1`, the growth inhibition is 28% under setting [1], 68% under setting [2] and 66.7% (at 50.0 µM).
Take `C/C(=N\NC(=S)NC1CCCC1)c1ccccn1`: the growth inhibition by setting is: under setting [1], 13%; under setting [2], 99% (active); (at 50.0 µM) 92% (active).
